Screening results as filed in PubChem.
Pf Dd2 growth: Plasmodium falciparum Dd2 growth inhibition; P. falciparum Dd2 growth, SYBR Green, 72 h; 120,000 tested, 4.3% active; Potency, µM (doses to about 28.9 µM), for inactives: at the highest dose activity, negative = inhibition, usual class: inhibitors; active = well fitted inhibition curve with a large enough effect;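 also: plate controls were DMSO vehicle for no effect and reference drug for full effect; nearly all actives have a fitted effect of over 65% in size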
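Readout: SYBR Green fluorescence, 485 nm excitation, 535 nm emission, after ~16 h lysis at 37C. Before that, Dd2-infected red cells (2.5% hematocrit) grew 72 h with compound, 29 uM top final concentration.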
An asterisk follows results filed as active; i = inactive; [ ] = dose if it differs, or a comment. This is one part of a sample in which hits are shown more often than they occur. Potency is read from the fitted curve at half-maximal effect.

SMILES | Pf Dd2 growth
COCC(=O)N[C@H](C)c1onc(-c2cccnc2)c1C(=O)O | -20.1%[44.1 µM]
O=C(CSc1nc(=O)[nH]c2c1CCCC2)NCc1ccccc1 | 24.7%
Cc1ccc(-c2ccc3nnc(CNC(=O)c4ccc(F)c(F)c4)n3n2)cc1C | i
Cc1ccc(-c2nc3ccccn3c2Nc2ccc3c(c2)OCCO3)o1 | -20.0%
COC(=O)c1ccc2nc(C[C@@H]3C[C@@H](C(C)C)[C@H](CNC(=O)c4cnccn4)C=C3C)[nH]c2c1 | -5.5%
COc1ccc(Cl)cc1NC(=O)c1c(NCc2cccnc2)sc2c1CCCC2 | 11.2µM*
O=C(CSc1nc(=O)[nH]c2c1CCC2)NCc1ccccc1 | 9.8%
COc1ccccc1CC(=O)N1CCCc2ncc(C(=O)Nc3cccc(C(F)(F)F)c3)cc21 | 4.47µM*
Cc1ccc2c(C(=O)NCc3ccc(Cl)nc3)cnn2c1 | -2.4%[44.1 µM]
COc1ccc(NC(=O)c2ccc3c(c2)N(Cc2cccc(Cl)c2)C(=O)c2ccccc2S3(=O)=O)cc1Cl | 7.94µM*
Cc1noc2c(N3CCOCC3)cc(-c3ccsc3)nc12 | -9.3%[44.1 µM]
CCc1cccc(C)c1NC(=O)CCS(=O)(=O)c1cc(Br)cc2c1N(C(=O)C1CC1)CC2 | -18.6%
CCC1(C(=O)NCCN2CCOCC2)CCCCC(=O)N1 (stereo not drawn) | -24.4%
CCOC(=O)c1ccc(N2C(=O)c3[nH]nc(-c4ccc(OCC)cc4)c3C2c2cccs2)cc1 (stereo not drawn) | 2.82µM*
Cc1ccc(-c2nc3ccc(Cl)cn3c2Nc2ccc3c(c2)OCCO3)s1 | 32.6%
Cc1nn2c(c1-c1ccccc1Oc1ccccc1)N(C(=O)Cc1ccc3c(c1)OCO3)CCC2 | -8.9%
Cc1ccc(-c2cc(N3CCCN(C(=O)CCc4ccccc4)CC3)n[nH]2)cc1C | -18.9%
COCCOC1CCOC2(CCN(C(=O)Nc3ccccc3)CC2)C1 (stereo not drawn) | -23.2%
O=S(=O)(Cc1ccccc1)N[C@H]1CO[C@H]2[C@@H]1OC[C@@H]2n1nnnc1Oc1ccc(-n2ccnc2)cc1 | -19.0%
COc1ccc(CCc2nc3nccc(-c4ccc(OC)cc4F)n3n2)cc1 | i
Cc1noc(C)c1[S+](=O)([O-])N1CCC2(CC1)Cc1ccccc1NC2=O | -10.6%
CCOc1ccccc1N1CCN(C(=O)c2ccc3c(c2)N(C)C2CCCCN2C3=O)CC1 (stereo not drawn) | 5.01µM*
O=C(Nc1cccc(C(F)(F)F)c1)c1cnn(-c2cccc(F)c2)c1C1CCNCC1 | 11.2µM*
CCc1ccc(NC(=O)c2ccc(CN3C(=O)NC4(CCOCC4)C3=O)cc2)cc1 | i
COc1ccc(-n2nc3n(c2=O)CCN([S+](=O)([O-])c2cccc(C(F)(F)F)c2)C3)cc1 | 25.2%
SMILES | Pf Dd2 growth
CC(=O)N1CCC2(CC1)CN(C(=O)c1ccc3[nH]ccc3c1)Cc1ccccc1O2 | 10µM*
Cc1ccc2nc(-c3ccc(C)o3)c(Nc3ccc4c(c3)OCCO4)n2c1 | -20.8%
COc1ccc(-c2cnc3[nH]cc(CC(N)=O)c3c2)cc1OC | 0.631µM*
Cc1noc(C)c1CCC(=O)NC1CCc2nnc(C)n2CC1 (stereo not drawn) | 31.9%
COc1ccccc1CN1CCC2(CC1)OC(=O)N(Cc1ccccc1F)C2(C)c1ccccc1 (stereo not drawn) | 3.98µM*
COc1cccc(-c2ccccc2NC(=O)C2CCN(C/C(C)=C/c3ccccc3)CC2)c1 | 8.91µM*
COc1ccc(NC(=O)c2ccc3c(c2)OCCN(C2CCC2)C3)cn1 | 11.2µM*
COCC1CN(C(=O)Cn2nc(C(F)(F)F)cc2C)CC12CCNCC2 (stereo not drawn) | 28.6%
COc1ccc(-n2nc(C3CCN(Cc4ccc(F)cc4)CC3)[nH]c2=O)cc1 | i
O=C(c1ccn(C(F)F)n1)N1CCc2nc(-c3ccc(Cl)cc3)[nH]c2C1 | 12.6µM*
CCCCNC(=O)CN1C(=O)CSc2ccc(S(=O)(=O)N3CCC(C)CC3)cc21 | -0.4%
O=C(NCC(F)F)C1CN(c2ccc(F)cc2)C(=O)N1 (stereo not drawn) | 1.6%[44.1 µM]
Nc1nc(C2CC(N)C2)cc(N2CCC(C(=O)NCc3ccccn3)CC2)n1 (stereo not drawn) | -21.8%
O=C(NCc1cccs1)C1CCN(c2nc3ncccc3o2)CC1 | -21.8%[44.1 µM]
O=S1(=O)NC2(CCN(CCc3ccccc3)C2)COc2ncccc21 (stereo not drawn) | 0.7%
N[C@@H]1CC[C@H](C(=O)Nc2ccc(CC(=O)N3CCCC3)cc2)C1 | 4.6%
Cc1ccc(CNC(=O)c2ccc(Nc3nc4ccccc4n4nnnc34)cc2)cc1 | -2.9%
O=C(NC1CCCC1)N1CCc2nnc(C3CC3)n2CC1 | 5.9%
CCOc1ccccc1NC(=O)c1cc(S(=O)(=O)NC2CCCC2)ccc1F | i
CC1=C[C@@H](CO)[C@H](C(C)C)C[C@H]1CC(=O)N1CCN(CCO)CC1 | i
COC(=O)[C@@H]1Cc2c([nH]c3ccccc23)[C@@H]2C[C@@H](NCCNC(C)=O)C[C@@H](c3ccc(F)c(F)c3)N12 | -0.3%
CCC1=C(C(=O)OC)C(c2ccccc2C)N2C(CC(=O)N3CCCC3)=CSC2=N1 (stereo not drawn) | -10.8%
COCC(=O)N[C@H]1CC[C@]2(C)CC[C@@H]([C@H](C)C(=O)N3CCCCC3)[C@H](O)[C@H]2[C@@H]1C | 33.6%[44.1 µM]
O=C(c1cccc(F)c1)N1CCC(N2C(=O)C(O)C23CCCCC3)CC1 (stereo not drawn) | 3.4%
O=C(c1cnc2c(c1)N([S+](=O)([O-])c1cccnc1)CCC2)N1CCC[C@@H]1c1ccc(F)cc1 | -0.9%
SMILES | Pf Dd2 growth
CC(C)NC(=O)N1CCC2(CC1)CN(C(=O)c1ccnc(N)c1)Cc1ccccc1O2 | 6.8%
CCc1nc2c(c(-c3ccc(OC)cc3)n1)CN([S+](=O)([O-])c1cccc(C(F)(F)F)c1)CC2 | -8.2%
Cc1cc2nc(N(Cc3cccnc3)C(=O)c3ccc(Cl)s3)sc2cc1C | 44.8%
CC1(C(=O)NC2CCCCC2)Cc2ccccc2C(=O)N1Cc1ccc(F)cc1 (stereo not drawn) | 19.4%
O=C(Cn1cccc1-c1nc(-c2ccccc2)no1)Nc1cc(F)cc(F)c1 | 9.7%
COc1ccc(NC(=O)c2cnc3c(c2)N(c2ccccc2OC)CCC3)cn1 | 6.31µM*
COc1ccccc1CCC(=O)N1CCC2(CC1)NC(=O)N(c1cccc(F)c1)N2 | i
Cc1nc2c(NS(=O)(=O)c3cccc(C#N)c3)cccn2n1 | 3.0%
COc1nc2c(cc1CNC(=O)CC1CCC(=O)N1)C(=O)N(C1CCCC1)C2 (stereo not drawn) | -11.0%
CN(C)c1ccc(C(CNC(=O)c2ccc(C(C)(C)C)cc2)N2CCCC2)cc1 (stereo not drawn) | 6.31µM*
CCS(=O)(=O)c1ccccc1C(=O)N(Cc1cccnc1)c1nc2cc(C)c(C)cc2s1 | -1.3%
COCCNS(=O)(=O)c1cc(C(=O)O)cc(-c2ccc(OC)c(F)c2)c1 | -11.3%
Cc1ccc(CN2C(=O)COC[C@H]2C(=O)N2CCN(c3ccccc3F)CC2)cc1 | -27.2%
CC(C)CCN1CCNC(=O)C1CC(=O)N(Cc1cnn(C)c1)C1CC1 (stereo not drawn) | -2.9%
CC(C)CNC(=O)Cc1ccc(N(Cc2cccc(F)c2)C(=O)c2ccco2)cc1 | -25.1%
CCC(=O)N(C1CCOCC1)C1CCN(C(=O)c2ccncc2)CC1 | i
Cc1ccsc1CN1CCc2nc(N(C)C)[nH]c(=O)c2CC1 | -26.9%[5.79 µM]
COCc1noc(-c2ccc(N(C)CC3CC(=O)N(C(C)(C)C)C3)nc2)n1 (stereo not drawn) | -13.8%
